From PubChem BioAssay
Unmarked numbers belong to inactive results. Where a call stands in place of a potency, no number is given. For some assays here: Potency and affinity values are given separately. Calls of active or inactive are those of the source. Unless noted, the rule behind the calls is not given here.

Columns and labels:
[1] = antimalarial activity against Dd2 strain (AID 2302;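 active = growth inhibition above 50% at the single 2 µM test dose, taken to imply half-maximal potency below 2 µM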); details: P. falciparum Dd2 in RBCs, LDH growth readout, 72 h; at 2 µM; stronger effect = higher value
[2] = HepG2 cytotoxicity, primary screen, cytotoxicity control for P. falciparum antimalarial project, cell-based, ATP luminescence (AID 2303;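 active = inhibition above 50%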); details: HepG2 viability, 24-48 h, at 10 µM, stronger effect = higher value
[3] = target: L-lactate dehydrogenase (Plasmodium falciparum (isolate CDC / Honduras)) (UniProt Q27743); experiment: PfLDH activity inhibition – cell lysate, 3D7 strain, counter-screen for P. falciparum growth inhibition project (AID 2304); details: P. falciparum 3D7 crude extract, LDH APAD/NBT absorbance; at 2 µM; stronger effect = higher value
[4] = inhibition of 3D7 malaria parasite growth – strain 3D7 (AID 2306); details: P. falciparum 3D7 erythrocytic growth, LDH absorbance, 72 h; at 2 µM; stronger effect = higher value
[5] = target: Calcium-dependent protein kinase 1 (Plasmodium falciparum (isolate 3D7)) (UniProt P62344); experiment: PfCDPK1 kinase inhibitors, biochemical, TCAMS library (AID 1159585; cut-off not given, nearly all actives have IC50 up to about 0.98 µM;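 note: inhibitors leave more ATP so luminescence rises with inhibition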); details: recombinant PfCDPK1, Kinase-Glo ATP depletion luminescence
[6] = target: Plasmodium falciparum protein kinase 6 (PK6, PF3D7_1337100) (UniProt Q8IDW1); experiment: PfPK6 kinase inhibitors, biochemical, TCAMS library (AID 1159586); details: recombinant PfPK6, Kinase-Glo ATP depletion luminescence
[7] = target: Protein kinase 7 (PK7), Plasmodium falciparum 3D7 (PF3D7_0213400) (UniProt Q7YTF7); experiment: inhibition of Plasmodium PK7 catalytic activity – biochemical, TCAMS antimalarial set, Kinase-Glo luminescence (AID 1159587); details: recombinant PfPK7, Kinase-Glo ATP depletion luminescence
[8] = target: Calcium-dependent protein kinase 4 (Plasmodium falciparum (isolate 3D7)) (UniProt Q8IBS5); experiment: PfCDPK4 kinase inhibitors, biochemical, TCAMS library (AID 1159588; cut-off not given, nearly all actives have IC50 up to about 0.91 µM); details: recombinant PfCDPK4, Kinase-Glo ATP depletion luminescence
Sequence of Calcium-dependent protein kinase 4 (Plasmodium falciparum (isolate 3D7)) (Q8IBS5 whole entry, looked up): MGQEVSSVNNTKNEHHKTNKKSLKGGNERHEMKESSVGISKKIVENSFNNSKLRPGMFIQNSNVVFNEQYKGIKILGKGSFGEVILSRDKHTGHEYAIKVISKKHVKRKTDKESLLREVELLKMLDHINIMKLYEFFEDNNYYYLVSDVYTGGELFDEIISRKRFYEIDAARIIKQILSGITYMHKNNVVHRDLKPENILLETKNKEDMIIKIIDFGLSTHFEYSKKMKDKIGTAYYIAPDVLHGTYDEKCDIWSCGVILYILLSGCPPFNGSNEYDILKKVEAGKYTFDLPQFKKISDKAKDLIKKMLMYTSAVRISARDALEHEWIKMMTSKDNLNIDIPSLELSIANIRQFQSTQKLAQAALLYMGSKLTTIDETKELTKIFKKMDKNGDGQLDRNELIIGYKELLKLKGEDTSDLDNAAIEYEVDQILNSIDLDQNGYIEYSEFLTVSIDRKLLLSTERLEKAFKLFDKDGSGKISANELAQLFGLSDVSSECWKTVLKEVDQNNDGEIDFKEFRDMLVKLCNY

Sequence of Calcium-dependent protein kinase 1 (Plasmodium falciparum (isolate 3D7)) (P62344 whole entry, looked up): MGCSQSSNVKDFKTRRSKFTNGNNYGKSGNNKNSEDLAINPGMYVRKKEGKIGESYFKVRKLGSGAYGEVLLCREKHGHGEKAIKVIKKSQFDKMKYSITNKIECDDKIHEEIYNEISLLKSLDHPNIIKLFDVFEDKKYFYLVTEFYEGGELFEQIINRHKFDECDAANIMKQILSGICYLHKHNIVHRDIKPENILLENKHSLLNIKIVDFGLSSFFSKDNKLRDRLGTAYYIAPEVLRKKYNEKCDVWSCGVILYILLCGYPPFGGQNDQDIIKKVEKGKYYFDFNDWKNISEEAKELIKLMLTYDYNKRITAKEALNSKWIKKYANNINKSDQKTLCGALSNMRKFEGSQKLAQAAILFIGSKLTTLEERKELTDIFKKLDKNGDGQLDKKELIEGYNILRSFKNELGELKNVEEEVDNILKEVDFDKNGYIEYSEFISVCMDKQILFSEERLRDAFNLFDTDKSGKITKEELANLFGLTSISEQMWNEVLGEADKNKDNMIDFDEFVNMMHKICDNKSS
Sequence of Protein kinase 7 (PK7), Plasmodium falciparum 3D7 (PF3D7_0213400) (Q7YTF7 1-343): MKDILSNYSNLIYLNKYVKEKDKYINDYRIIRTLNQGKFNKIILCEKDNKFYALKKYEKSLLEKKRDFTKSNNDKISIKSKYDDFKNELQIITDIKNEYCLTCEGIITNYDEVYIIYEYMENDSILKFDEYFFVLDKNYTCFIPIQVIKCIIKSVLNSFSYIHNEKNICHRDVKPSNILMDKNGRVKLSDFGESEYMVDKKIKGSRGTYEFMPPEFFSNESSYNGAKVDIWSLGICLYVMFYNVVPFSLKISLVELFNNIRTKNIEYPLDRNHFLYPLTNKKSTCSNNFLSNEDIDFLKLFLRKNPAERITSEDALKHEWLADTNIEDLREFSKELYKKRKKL
Sequence of L-lactate dehydrogenase (Plasmodium falciparum (isolate CDC / Honduras)) (Q27743 whole entry, looked up): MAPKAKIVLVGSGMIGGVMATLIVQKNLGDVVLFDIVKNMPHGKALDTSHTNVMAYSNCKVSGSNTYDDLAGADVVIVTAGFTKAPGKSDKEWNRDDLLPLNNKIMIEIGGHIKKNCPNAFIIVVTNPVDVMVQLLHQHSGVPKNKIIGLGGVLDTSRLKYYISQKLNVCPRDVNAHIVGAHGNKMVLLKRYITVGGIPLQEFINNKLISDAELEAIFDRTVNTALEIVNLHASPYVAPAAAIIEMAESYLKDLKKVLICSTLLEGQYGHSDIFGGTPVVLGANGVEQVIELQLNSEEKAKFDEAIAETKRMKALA
Sequence of Plasmodium falciparum protein kinase 6 (PK6, PF3D7_1337100) (Q8IDW1 1-305): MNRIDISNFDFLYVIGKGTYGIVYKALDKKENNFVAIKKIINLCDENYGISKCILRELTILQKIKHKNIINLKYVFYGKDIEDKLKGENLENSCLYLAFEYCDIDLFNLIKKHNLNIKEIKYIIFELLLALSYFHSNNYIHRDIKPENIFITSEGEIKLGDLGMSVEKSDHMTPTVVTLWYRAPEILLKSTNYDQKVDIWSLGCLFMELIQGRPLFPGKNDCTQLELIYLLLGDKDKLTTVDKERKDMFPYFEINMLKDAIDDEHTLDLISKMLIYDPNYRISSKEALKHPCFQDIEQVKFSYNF

Structure (SMILES) | growth inhibition [1] | inhibition [2] | inhibition [3] | growth inhibition [4] | outcome [5] | outcome [6] | outcome [7] | outcome [8]
FC(F)(F)c1ccc2nc(-c3ccc(-c4cccc(CNCCc5cccnc5)c4)s3)[nH]c2c1 | 98% (active) | 26% | -3% | 101% (active) | inactive | inactive | inactive | inactive
CC(=O)Nc1cccc(C(=O)Nc2nc3ccc(-c4cc(=O)[nH]c(Nc5ccccc5Cl)n4)cc3[nH]2)c1 | 62% (active) | -2% | 6% | 99% (active) | inactive | inactive | inactive | inactive
CSc1ccc(CN2CCC(CNC(=O)c3cc(-c4ccccc4F)cs3)C2)cc1 (stereo not given) | 13% | 32% | 2% | 90% (active) | inactive | inactive | inactive | inactive
NC(N)=NN=Cc1cc([N+](=O)[O-])ccc1Sc1ccccc1CO | -1% | 25% | -2% | 84% (active) | inactive | inactive | inactive | inactive
COc1ccccc1N(C)CCNc1cc(C)nc(Nc2ccc(C)cc2)n1 | 25% | 9% | 0% | 93% (active) | inactive | inactive | inactive | inactive
COc1ccc(S(=O)(=O)N(CCCN2CCN(C)CC2)Cc2csc(-c3ccc(CNCc4ccccc4)cc3)n2)cc1 | 86% (active) | 10% | 6% | 88% (active) | inactive | inactive | inactive | inactive
COc1cccc(-c2cnc(N)c(-c3nc4ccc(F)cc4[nH]3)c2)c1 | 43% | 47% | 5% | 97% (active) | inactive | inactive | inactive | inactive
COc1cccc(CCc2nc3c(N4CCC(Cc5ccccc5)CC4)cccc3n2CC2CNCCO2)c1 (stereo not given) | 96% (active) | 4% | 4% | 94% (active) | inactive | inactive | inactive | inactive
O=C(CC(=O)Nc1cc(Cl)cc(Cl)c1)Nc1cc(Cl)cc(Cl)c1 | 96% (active) | -4% | -2% | 95% (active) | inactive | inactive | inactive | inactive
CC(C)Cn1c(Sc2ccc(C#N)c([N+](=O)[O-])c2)nnc1-c1ccc(N(C)C)cc1 | 98% (active) | 4% | 4% | 98% (active) | inactive | inactive | inactive | inactive
COc1ccc2nccc(NN=Cc3ccc(Cl)cc3)c2c1 | 72% (active) | 9% | -1% | 101% (active) | inactive | inactive | inactive | inactive
COc1ccccc1Oc1c(N(C)S(=O)(=O)c2ccc(C(C)C)cc2)nc(C(F)(F)F)nc1N(C)S(=O)(=O)c1ccc(C(C)C)cc1 | 98% (active) | 4% | -6% | 94% (active) | inactive | inactive | inactive | inactive
Clc1ccc(-c2cc(-c3csc(NCCN4CCOCC4)n3)on2)c(Cl)c1 | 86% (active) | 39% | -3% | 97% (active) | inactive | inactive | inactive | inactive
CCn1nc(C(=O)NC2CCOc3ccccc32)c2ccccc2c1=O (stereo not given) | 59% (active) | 13% | 0% | 86% (active) | inactive | inactive | inactive | inactive
CCOc1cc2c(cc1OCC)C(c1cc(OC)c(O)cc1Cl)NCC2 (stereo not given) | 97% (active) | 15% | -7% | 100% (active) | inactive | inactive | inactive | inactive
CCN(CC)CCCC(C)Nc1c2cc(OC)ccc2nc2cc(Cl)c([N+](=O)[O-])cc12 (stereo not given) | 89% (active) | 12% | 2% | 100% (active) | inactive | inactive | inactive | inactive
COc1ccc(CNCc2cccc(-c3cccc(-c4nc5ccc(F)cc5[nH]4)c3)c2)cc1 | 55% (active) | 18% | 5% | 100% (active) | inactive | inactive | inactive | inactive
CC(=O)Nc1ccc(OCCN(CC(C)C)c2ccc(C(F)(F)F)c(C#N)c2)c(Cl)c1 | 95% (active) | 13% | 2% | 96% (active) | inactive | inactive | inactive | inactive
COc1cccc(C=Cc2nc(=O)c3ccccc3o2)c1OC | 97% (active) | -19% | 7% | 97% (active) | inactive | inactive | inactive | inactive
O=[N+]([O-])c1ccc(Nc2nc(NCc3ccccc3)nc(NN=Cc3ccccc3[N+](=O)[O-])n2)cc1 | 99% (active) | 18% | -9% | 101% (active) | inactive | inactive | inactive | inactive

Structure (SMILES) | growth inhibition [1] | inhibition [2] | inhibition [3] | growth inhibition [4] | outcome [5] | outcome [6] | outcome [7] | outcome [8]
O=C(Cc1ccc([N+](=O)[O-])cc1)N1CCc2cc3nccc(N4CCN5CCC[C@H]5C4)c3cc21 | 7% | -7% | -4% | 95% (active) | inactive | inactive | inactive | inactive
Cc1cccc2[nH]c(-c3cccc(-c4ccc(C(=O)NCc5ccccc5S(C)(=O)=O)cc4)c3)nc12 | 27% | 17% | 1% | 100% (active) | inactive | inactive | inactive | inactive
Cc1nc2ccc(-c3nc4ccc(N)cc4[nH]3)cc2[nH]1 | 80% (active) | 6% | -5% | 94% (active) | inactive | inactive | inactive | inactive
O=C(Nc1ccc(-c2nc3ccccc3[nH]2)cc1)c1ccc(S(=O)(=O)N2CCCCC2)cc1 | 6% | 23% | 2% | 95% (active) | inactive | inactive | inactive | inactive
O=c1cc(NCCCNCc2scc(I)c2I)[nH]c2ccccc12 | 73% (active) | -16% | -1% | 100% (active) | inactive | inactive | inactive | inactive
CCOc1cc(C(=O)NC2CC(C)(C)NC(C)(C)C2)ccc1-c1cc2cc(Cl)c(Cl)cc2[nH]1 | 46% | 37% | -1% | 101% (active) | inactive | inactive | inactive | inactive
CC(C)C1=C[C@H]2C[C@]3(C4OCCO4)[C@@H]4CC[C@@H](C)[C@H]4C[C@@]2(COCc2cccc(C#N)c2)[C@]13C(=O)OC(c1ccccc1)c1ccccc1 | 92% (active) | -5% | 8% | 88% (active) | inactive | inactive | inactive | inactive
CN1CCC(N(Cc2ccc(-c3cnc(NCc4ccccc4)nc3)cc2)S(=O)(=O)c2ccccc2)CC1 | 10% | 48% | 1% | 102% (active) | inactive | inactive | inactive | inactive
NC1CCCN(Cc2cccc(-c3ccc(-c4nc5ccc(F)cc5[nH]4)cc3)c2)C1 (stereo not given) | 99% (active) | 40% | -3% | 101% (active) | inactive | inactive | inactive | inactive
COc1cc2c(cc1S(=O)(=O)c1ccc(COc3ccc(C(F)(F)F)cc3)cc1)CNCC2 | 89% (active) | 32% | 5% | 103% (active) | inactive | inactive | inactive | inactive
COc1ccc(-c2nnc(Sc3ccc(C#N)c([N+](=O)[O-])c3)n2CC(C)C)cc1 | 78% (active) | 3% | 4% | 97% (active) | inactive | inactive | inactive | inactive
COc1ccc(CCN(C)CCCOc2ccc(NC(=O)c3cccc4c(=O)c5ccccc5[nH]c34)cc2)cc1OC | 45% | 80% (active) | 1% | 94% (active) | inactive | inactive | inactive | inactive
N#Cc1nc2ccc(OCCN(Cc3ccccc3C(F)(F)F)c3ccc(C#N)c(C(F)(F)F)c3)cc2s1 | 47% | 23% | 6% | 93% (active) | inactive | inactive | inactive | inactive
COc1cc(-c2ccc(-c3cnc(N)nc3OC)[nH]2)cc(OC)c1OC | 54% (active) | -3% | -2% | 101% (active) | inactive | inactive | inactive | inactive
COc1cccc(C(=O)Nc2ccc(Nc3nc(C)cc(N4CCCCC4)n3)cc2)c1OC | 27% | 47% | 1% | 92% (active) | inactive | inactive | inactive | inactive
O=C(NC1CCC(CCN2Cc3cccc(F)c3C2)CC1)c1cccc(-c2cccnc2)c1 (stereo not given) | 82% (active) | 16% | -2% | 98% (active) | inactive | inactive | inactive | inactive
CNC(=O)c1cc(S(=O)(=O)N2CCN(c3ccccn3)CC2)cs1 | 100% (active) | -2% | -3% | 99% (active) | inactive | inactive | inactive | inactive
Nc1c2c(nc3ccc(NC(=O)Cc4ccccc4)cc13)CCCC2 | -2% | 9% | 6% | 101% (active) | inactive | inactive | inactive | inactive
CCc1cn2c3c(cc(C(=O)N[C@@H](Cc4ccccc4)[C@H](O)CNCc4cccc(C)c4)cc13)N(C)S(=O)(=O)CC2 | 98% (active) | 5% | 5% | 96% (active) | inactive | inactive | inactive | inactive
CCCNCc1c(O)ccc2c(CNCCC)c(O)ccc12 | 9% | 24% | -1% | 101% (active) | inactive | inactive | inactive | inactive
